Assay [1] in a line: resazurin metabolic signal in HepG2 cells – cell-based, resazurin fluorescence, 24 h, PK04 Diversity Set, profiling panel (AID 1172). Also: test concentration not given here. Conditions: HepG2 viability, higher = more signal. For orientation: Alamar Blue is a resazurin reagent that responds to reducing activity.
Assay [2] can be described thus: budding yeast growth changes without added modifier – OD600, strain BY4716, 24 h, basal condition, primary screen (AID 1173). Conditions: S. cerevisiae BY4716 growth, OD600, 24 h; higher = more signal, called active from +8 up or from −8 down.
The nature of assay [3]: viability profiling in MM1S myeloma cells – cell-based, resazurin fluorescence, basal, 24 h, PK04 Diversity Set, profiling panel (AID 1174).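 Also: MM1S multiple myeloma cell line; test concentration not given here.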 The following applies: higher = more signal, called active from +8 up or from −8 down.
Assay [4] concerns the target Dihydroorotate dehydrogenase (quinone), mitochondrial (Plasmodium falciparum (isolate 3D7)) (UniProt Q08210). Description: inhibition of P. falciparum DHODH – biochemical, C-terminal His tag, absorbance 600 nm, primary screen (AID 1175).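 Also: recombinant parasite enzyme with a five histidine tag at its C terminus; test concentration not given here.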 Conditions: PfDHODH enzyme, DCIP absorbance 600 nm; higher = more signal, called active from +8 up or from −8 down.
Assay [5] in a line: inhibition of PAO1 biofilm formation – strain PAO1, LB-PBS medium, absorbance 600 nm, primary screen (AID 1176). Also: test concentration not given here. Conditions: P. aeruginosa PAO1 growth/biofilm, A600, 12 h; higher = more signal.
A short description of assay [6]: growth modulation of vineyard yeast isolate – strain RM11-1a, OD600, basal, 24 h, primary screen (AID 1177).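 Also: cultures grown under basal conditions with no added stressor; test concentration not given here.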 Conditions: S. cerevisiae RM11-1a growth, OD600, 24 h; higher = more signal, called active from +8 up or from −8 down.
The nature of assay [7]: growth of efflux-deficient E. coli DRC39 – strain DRC39, OD650, 24 h, E. coli filamentation inducers, primary screen (AID 1178).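 Also: growth measured as culture turbidity by optical density at 650 nm; test concentration not given here.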 The following applies: E. coli DRC39 acrAB, higher = more signal, called active from +8 up or from −8 down.
Assay [8] is described as follows: growth of efflux-deficient E. coli DRC39 – strain DRC39, OD650, 48 h, E. coli filamentation inducers, primary screen (AID 1179).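 Also: screen aims at cell division blockers that make cells filament.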 The following applies: E. coli DRC39 delta-acrAB growth, higher = more signal, called active from +8 up or from −8 down.
Assay [9] can be described thus: viability profiling in RPMI8226 myeloma cells – cell-based, resazurin fluorescence, basal, 24 h, PK04 Diversity Set, profiling panel (AID 1180).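 Also: RPMI8826 multiple myeloma cell line at 5000 cells per well; test concentration not given here.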 Conditions: higher = more signal.
The target of assay [10] is E3 ubiquitin-protein ligase XIAP (Homo sapiens) (UniProt P98170). In words: small molecules binding XIAP protein – biophysical, small-molecule microarray, fluorescence 635 nm, primary screen (AID 1181).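 Also: score merges 667 nm emission and signal to noise over triplicate slides.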 Conditions: higher = more signal.

Molecules are shown by their SMILES. Calls of active or inactive are those of the source. Unless noted, no rule for the calls is given here.

Sequence of Dihydroorotate dehydrogenase (quinone), mitochondrial (Plasmodium falciparum (isolate 3D7)) (Q08210 whole entry, looked up): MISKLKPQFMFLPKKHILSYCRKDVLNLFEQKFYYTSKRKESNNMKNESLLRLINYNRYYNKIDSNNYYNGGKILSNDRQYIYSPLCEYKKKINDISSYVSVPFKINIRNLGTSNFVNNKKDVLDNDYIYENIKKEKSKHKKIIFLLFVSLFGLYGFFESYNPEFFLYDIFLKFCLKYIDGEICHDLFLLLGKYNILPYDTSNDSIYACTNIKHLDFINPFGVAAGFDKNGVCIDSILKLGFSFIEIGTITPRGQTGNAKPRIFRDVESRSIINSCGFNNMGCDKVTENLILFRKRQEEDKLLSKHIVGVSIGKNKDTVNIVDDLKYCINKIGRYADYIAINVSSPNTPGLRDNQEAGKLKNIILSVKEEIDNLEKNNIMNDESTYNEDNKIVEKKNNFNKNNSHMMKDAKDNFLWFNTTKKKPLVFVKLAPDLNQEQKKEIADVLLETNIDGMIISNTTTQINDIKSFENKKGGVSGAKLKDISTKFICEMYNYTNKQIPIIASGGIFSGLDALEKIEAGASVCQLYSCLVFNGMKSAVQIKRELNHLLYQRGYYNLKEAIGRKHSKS
Sequence of E3 ubiquitin-protein ligase XIAP (Homo sapiens) (P98170 whole entry, looked up): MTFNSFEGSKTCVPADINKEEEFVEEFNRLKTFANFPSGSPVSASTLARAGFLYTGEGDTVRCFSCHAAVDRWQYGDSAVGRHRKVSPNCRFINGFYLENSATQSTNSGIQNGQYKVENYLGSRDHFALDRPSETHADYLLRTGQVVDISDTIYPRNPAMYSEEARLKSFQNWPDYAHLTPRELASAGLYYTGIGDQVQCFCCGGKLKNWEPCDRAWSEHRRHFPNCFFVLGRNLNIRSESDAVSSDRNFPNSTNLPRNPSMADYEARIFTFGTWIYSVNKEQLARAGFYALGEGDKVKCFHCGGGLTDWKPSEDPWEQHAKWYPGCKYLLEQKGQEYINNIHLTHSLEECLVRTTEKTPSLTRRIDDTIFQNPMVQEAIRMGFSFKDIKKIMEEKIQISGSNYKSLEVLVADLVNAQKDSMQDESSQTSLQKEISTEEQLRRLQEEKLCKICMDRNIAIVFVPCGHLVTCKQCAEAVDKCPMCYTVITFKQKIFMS

For the compound `CC(C)[Si](OCC[C@H]1O[C@]2(C(=O)N(Cc3ccccc3)c3ccccc32)[C@@H](C)[C@@H]1[Si](C)(C)O)(C(C)C)C(C)C`, the z-score is -0.563 in assay [1]; -0.113 (inactive) in assay [2]; 0.115 (inactive) in [3]; -0.66 (inactive) in [5]; 1.11 (inactive) in assay [6]; -0.297 (inactive) in [7]. Also, the z-score in assay [8] is -0.837 (inactive); in assay [9] it was 0.261. For the same compound, the composite z-score in assay [4] is 0.766 (inactive); in [10], -0.142.
On to `C=CC[C@]1(C(=O)N2CCCCC2)N=C(c2ccc(OCCCO)cc2)O[C@H]1c1ccccc1N=[N+]=[N-]`, for which the z-score in assay [1] was -0.0748; in assay [2], -0.807 (inactive); in assay [3] it was -1.91 (inactive); in assay [5], 0.274 (inactive); in [6] it was 1.55 (inactive); in assay [7], 0.16 (inactive). In addition, the figures for the z-score in assay [8] and in assay [9] were -0.58 (inactive) and -1.15, respectively. Besides, the results for the composite z-score in [4] and in assay [10] were 2.06 (inactive) and 1.74, respectively.
As to `Cc1ccc([C@@H]2CC=C(C(=O)O)[C@H](c3ccccc3)N2S(=O)(=O)c2ccc(C)cc2)cc1`, the z-score is -1.02 in [1]; -2.08 (inactive) in assay [2]; -1.26 (inactive) in assay [3]; -0.405 (inactive) in assay [5]; 0.0193 (inactive) in assay [6]; -1.36 (inactive) in [7]. In addition, the z-score in assay [8] is -1.3 (inactive); in [9], -1.99. Besides, the values for the composite z-score in [4] and in [10] were -0.527 (inactive) and -0.202, respectively.
Take `CC[C@H]1C2=C3C(CC[C@H]4C(OC)OC[C@](C)([C@@H]34)N(C(=O)OC(C)(C)C)C2)C(CO)C1CO` (stereo not given in full): the z-score in assay [1] is -0.453; in assay [2], 0.145 (inactive); in [3], -0.713 (inactive); in [5], 0.452 (inactive); in assay [6] it was -0.681 (inactive); in assay [7], -0.0328 (inactive). The figures for the z-score in [8] and in assay [9] were 0.753 (inactive) and -0.141, respectively. Also, the composite z-score is -0.929 (inactive) in [4] and 0.26 in [10].
Turning to `Cc1ccc(S[C@]2(C(=O)NC3CC3)CC(=O)N(Cc3cc(C(F)(F)F)cc(C(F)(F)F)c3)[C@@H]2c2ccc(CO)cc2)cc1`, the z-score was 1.1 in [1]; -1.03 (inactive) in assay [2]; 0.219 (inactive) in [3]; 0.214 (inactive) in assay [5]; -0.921 (inactive) in assay [6]; 0.327 (inactive) in [7]. Moreover, the values for the z-score in assay [8] and in assay [9] were 0.561 (inactive) and 1.25, respectively. Further, the composite z-score was -2.37 (inactive) in assay [4] and 0.209 in [10].
For `O=C1C2C=CC(C(O)C(c3ccccc3)c3ccccc3)N(Nc3ccc([N+](=O)[O-])cc3)C2C(=O)N1c1ccccc1` (stereo not given), the z-score in [1] is 0.867; in [2] it was 0.852 (inactive); in [3], 0.0597 (inactive); in assay [5] it was 0.89 (inactive); in assay [6] it was 0.601 (inactive); in [7], -1.12 (inactive). The z-score in assay [8] is 0.058 (inactive); in assay [9] it was -1.03. Besides, the composite z-score in [4] was 0.665 (inactive); in assay [10], 0.0553.
`COC(=O)[C@@]1(Cc2ccccc2CN=[N+]=[N-])N=C(c2ccc(OCCCO)cc2)O[C@H]1c1ccccc1N=[N+]=[N-]`: the z-score in [1] is -0.806; in assay [2], 1.49 (inactive); in [3], -3.44 (inactive); in [5] it was 1.69 (inactive); in assay [6], 2.6 (inactive); in assay [7], 0.365 (inactive). Besides, the z-score in [8] was -0.762 (inactive); in assay [9], -3.59. The figures for the composite z-score in assay [4] and in assay [10] were 3.12 (inactive) and -0.0095, respectively.
With `C=CCC(OC(C)=O)[C@@H]1[C@@H](N(Cc2cccc3ccccc23)C(=O)Cc2ccc(F)cc2)c2cc(OCCCO)ccc2N1C(=O)Cc1ccc2ccccc2c1` (stereo not given in full), the z-score in assay [1] was 0.549; in assay [2], 0.595 (inactive); in [3], 0.295 (inactive); in [5], 0.195 (inactive); in assay [6], 0.0764 (inactive); in assay [7], -0.283 (inactive). Moreover, the z-score was 0.4 (inactive) in [8] and -1.29 in assay [9]. Moreover, the results for the composite z-score in assay [4] and in assay [10] were -0.373 (inactive) and -0.0332, respectively.
Take `CCOC(=O)C[C@H]1[C@H](OC(=O)c2cc3ccccc3oc2=O)[C@@H](NC(=O)C2CCCCC2)c2cc(OCCCO)ccc2N1C(=O)c1ccc2ccccc2n1`: the z-score is -0.35 in assay [1]; 1 (inactive) in [2]; 0.201 (inactive) in assay [3]; -0.0339 (inactive) in assay [5]; 1.58 (inactive) in assay [6]; 0.205 (inactive) in assay [7]. For the same compound, the results for the z-score in [8] and in assay [9] were 0.0214 (inactive) and 0.15, respectively. Further, the figures for the composite z-score in [4] and in assay [10] were 0.884 (inactive) and -0.22, respectively.
Turning to `O=C1OCC=C[C@H]2OC34C=CCN(Cc5ccccc5)C(=O)[C@H]3N(CCO)C(=O)[C@@H]4[C@@H]12` (stereo not given in full), the z-score in assay [1] was 1.21; in [2] it was -0.999 (inactive); in assay [3], 1.6 (inactive); in assay [5], 0.317 (inactive); in assay [6] it was -0.77 (inactive); in assay [7], 0.508 (inactive). Moreover, the results for the z-score in assay [8] and in [9] were 0.186 (inactive) and 0.894, respectively. The composite z-score in assay [4] is -0.415 (inactive); in [10], -0.16.
Consider `CCC#CCN(Cc1ccccc1Br)[C@H](/C=C/c1ccccc1)[C@@H](O)Cc1ccccc1`, for which the z-score in assay [1] is 1.53; in assay [2], 0.238 (inactive); in assay [3] it was 0.753 (inactive); in assay [5] it was -0.553 (inactive); in assay [6] it was 0.846 (inactive); in assay [7] it was 1.19 (inactive). For the same compound, the z-score was 0.994 (inactive) in assay [8] and 0.0518 in assay [9]. The figures for the composite z-score in [4] and in [10] were 0.514 (inactive) and 0.0101, respectively.
On to `CCc1cccc(NC(=O)O[C@H]2[C@H](OC(=O)Nc3ccccc3)[C@@H](OC(=O)Nc3ccccc3)[C@@H](OC)O[C@@H]2CO)c1`, for which the z-score in assay [1] was -2.9; in assay [2] it was 0.28 (inactive); in assay [3], -5.58 (inactive); in [5] it was 0.497 (inactive); in [6], 2.4 (inactive); in [7] it was 1.47 (inactive). Besides, the z-score in assay [8] is 0.711 (inactive); in assay [9] it was -4.86. In addition, the composite z-score in assay [4] is 0.189 (inactive); in [10], 0.0153.
Take `Cc1ccc(S[C@]2(C(=O)NCCCN(C)C)CC(=O)N(Cc3ccccc3)[C@@H]2c2ccc(CO)cc2I)cc1`: the z-score in [1] is -0.896; in assay [2], -4.78 (inactive); in assay [3], -2.94 (inactive); in [5], -0.369 (inactive); in assay [6] it was -1.03 (inactive); in assay [7], -0.361 (inactive). Besides, the z-score is -0.554 (inactive) in assay [8] and -2.15 in assay [9]. For the same compound, the values for the composite z-score in assay [4] and in [10] were -1.38 (inactive) and -0.0848, respectively.

Values taken from PubChem BioAssay.
